Several values for one entry are separate records, joined by “and”; a condition that tells them apart may be missing. Identical values can stand only once. The campaign covered roughly 1,300 compounds. About 420 (32%) were called active. Another 32% or so got no clear call; they are omitted. The list shows a part of the results. A number with no mark means an inactive call. The call rests on the fitted dose curve; in most records, active means well fitted inhibition curve with a large enough effect; inconclusive means small, poorly fitted or top-dose-only effect; inactive means no such curve, though single readings can be large or run the other way.
target: C-terminal-binding protein 1 (Homo sapiens) (UniProt Q13363); assay: qHTS for Inhibitors of the Phosphatase Activity of Eya2: Carboxyl-terminal binding protein (CtBP) Counterscreen for Cherry-picked Compounds; settings: purified protein-protein binding, AlphaScreen, 3 h; series mostly up to 46.1 µM; activity change, negative = inhibition: at the top concentration; further: nearly all actives have a fitted effect of over 65% in size
Summary of the method: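 AlphaScreen using 25 nM GST-E1A with 25 nM CtBP-6xHIS; compounds at 2.5 nM–46 uM final, 2 h at room temperature, then donor/acceptor beads (20 ug/mL) for 1 h in the dark. Signal normalized to E1A peptide inhibitor (maximum inhibition) and DMSO.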
On the % scale 0 is the no-effect control and ±100 the full control effect; potency means the concentration at half of the fitted maximal effect.

Structure (SMILES)	Potency	activity change, negative = inhibition [%]
COc1ccc(S(=O)(=O)N2CCN(C(=O)c3cc4c(s3)CCC4)CC2)cc1	–	-5.73
CCOc1cc(C(=O)NC(C)CCc2ccccc2)cc(OCC)c1OCC (centres undefined)	–	94
COc1ccc(S(=O)(=O)N2CCOCC2)cc1C(=O)Nc1cccc(C(=O)NC2CC2)c1	15.1 µM (active)	–
CCN1C(=O)c2cccc3c(S(=O)(=O)N(C(C)=O)c4ccc(OC(C)=O)cc4)ccc1c23	12 µM (active)	–
O=S(=O)(Nc1cccc(-c2cn3cccnc3n2)c1)c1ccccc1	4.26 µM (active)	–
C1=Cc2ccccc2/C1=C\c1cc2c3c(c1)CCCN3CCC2	8.49 µM (active)	–
O=C(NC1CCCC1)c1cc(=O)[nH]c2ccccc12	–	20.1
COc1ccc(/C=C/C(=O)Nc2ccc3nc4n(c(=O)c3c2)CCCC4)cc1	–	-17.7
O=C(Oc1ccc2ccc(=O)oc2c1)c1cccs1	–	-6.55
Cc1cccc(-n2c(O)c(C=Nc3ccccc3)c3ccccc3c2=O)n1	–	-17.4
COc1ccc(S(=O)(=O)c2c(O)c3ccc(C(=O)Nc4cccc(F)c4)cc3[nH]c2=O)cc1	0.536 µM (active)	–
O=C(Cn1c(C(=O)N2CCc3ccccc3C2)cc2sccc21)c1ccccc1	–	-15.2
Cc1ccc(C(=O)Oc2ccc(C(=O)COC(=O)c3cnccn3)cc2)cc1	–	-16.4
CCOC(=O)/C(C#N)=C/c1ccc(OC(=O)c2ccccn2)cc1	7.57 µM (active)	–
CSc1ccc(/C=N/N2CCN(Cc3ccc(C)cc3C)CC2)cc1	–	-36
CN(C)c1ccc2c(c1)C(=NO)c1ccccc1-2	16.9 µM (active)	–
CC1CCCCC1Nc1nc2ccc(Cl)cc2n2cnnc12 (centres undefined)	–	-14.8
CN(C)c1ccc(-c2ccnc3c2CC(C)(C(=O)NCCC(F)(F)F)O3)cc1 (centres undefined)	–	-19.4
N#Cc1c(N)n(-c2cccc(C(=O)O)c2)c2nc3ccccc3nc12	10.7 µM (active)	–
O=C(Nc1nc2c(F)cc(F)cc2s1)c1ccc([N+](=O)[O-])o1	–	-19.4
COc1cc(OC)c(OC)cc1CCC(C)NCCC(c1ccccc1)c1ccccc1 (centres undefined)	13.5 µM (active)	–
FC(F)(F)c1ccc(CN2C[C@@H]3C(c4ccc(Cl)nc4)C4(c5cccnc5)CC3(C4)[C@H]2c2ccccc2)cc1 (some centres undefined)	–	-13.9
Cc1coc2c(C)c3oc(=O)c(CCC(=O)N4CCC(C(=O)NCCCC(=O)O)(c5ccccc5)CC4)c(C)c3cc12	15.1 µM (active)	–
COc1ccc(F)cc1-c1cc(NC=O)c2ncc(-c3cccc(C(F)(F)F)c3)n2c1	–	-11.4
NC(=O)[C@@H]1CC2(CC(c3cccc(NC(=O)COc4ccc(Cl)cc4)c3)=NO2)CN1C(=O)COc1ccc(Cl)cc1 (some centres undefined)	–	-2.46

Structure (SMILES)	Potency	activity change, negative = inhibition [%]
COc1ccc(Nc2cc3n(c(=O)n2)CCc2cc(OC)c(OC)cc2-3)c(C)c1	12 µM (active)	–
COc1ccc(C(=O)N2CCOCC2)cc1S(=O)(=O)N1CCCc2ccccc21	–	-3.75
COc1cccc2c1C(=O)/C(=C/c1ccc(N(C)C)cc1)C2	4.78 µM (active)	–
c1ccc(CSc2ccc3nnc(-c4ccccn4)n3n2)cc1	13.5 µM (active)	–
C/C=C/c1ccc(OCCSc2nc(C)cc(=O)[nH]2)c(OC)c1	10.7 µM (active)	–
COc1ccc(N2CCN(Cc3cc4c(cc3Br)OCCO4)CC2)cc1	12 µM (active)	–
O=C(NN=C1CCCC1)c1[nH]c2ccc(Br)cc2c1-c1ccccc1	–	-4.82
O=C(Oc1ccc(C(=S)N2CCCCC2)cc1)c1ccccc1F	–	-20.3
Cc1c(C(=O)/C=C/N(C)C)nnn1-c1ccc(Cl)cc1Cl	–	3.68
Cc1cc(NC(=O)c2ccccc2F)ncc1NC(=O)c1cccs1	12 µM (active)	–
Cc1ccccc1N=C1NC(=O)/C(=C/c2cccn2C)S1	–	-28
CN(C)CCCN1c2ccc(O)cc2Sc2ccc(Cl)cc21	12 µM (active)	–
Cc1c(CCO)c(=O)n(-c2ccccc2)n1S(=O)(=O)c1c(Cl)cc(Cl)cc1Cl	–	-25.3
COC(=O)c1ccccc1NC1=C/C(=N\S(=O)(=O)c2cccs2)c2ccccc2C1=O	1.69 µM (active)	–
COc1cccc(C(=O)Nc2cccc(-c3ccc4nncn4n3)c2)c1OC	13.5 µM (active)	–
O=c1cc2ncc(-n3cc([N+](=O)[O-])cn3)cn2[nH]1	–	-1.64
CCC(C)C(CO)NC(=O)/C=C/[C@H]1O[C@@H](n2cnc3c(NC(=O)c4ccccc4)ncnc32)[C@H](O)[C@@H]1O (some centres undefined)	–	2.64
Cn1c(=O)c(N)c2c3c(c(Br)ccc31)C(=O)c1ccccc1-2	9.53 µM (active)	–
N[C@@H](Cc1cnc[nH]1)C(=O)Nc1ccc2ccccc2c1	19 µM (active)	–
O=C(Nc1nc(-c2ccc(S(=O)(=O)N3CCOCC3)cc2)cs1)c1ccccc1	6.75 µM (active) and 7.57 µM (active)	–
NC(=O)c1ccc(NC(=O)COC(=O)/C=C/c2ccc(Br)o2)cc1	–	3.02
O=C1NC(=O)/C(=C\c2ccccc2OCc2cccc([N+](=O)[O-])c2)N1	–	-13
COc1ccc([C@H]2CC(=O)C=C(c3ccnc4ccc(Cl)cc34)C2)cc1	–	-17.1
COc1cc(NC(=O)c2cccs2)c(OC)cc1NC(=O)Cc1ccccc1	7.57 µM (active)	–

From PubChem BioAssay AID720541 (National Center for Advancing Translational Sciences (NCATS), 2013)
